# Counter-ions that a name gives are not always drawn.
# Legend:
# [1] = tested on: HCC1937; experiment: relative cell viability, compound + RSL3, vs DMSO (fraction of DMSO control); higher = less growth inhibition; settings: 72 h
# [2] = tested on: MDA-MB-231; experiment: as above; settings: 72 h
# 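Also: breast cancer cell viability read out with the CCK-8 kit after co-treatment of each compound with the ferroptosis inducer RSL3.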
SMILES,relative cell viability [1],relative cell viability [2]
C[C@H](CCOc1cccc(CC(=O)O)c1)N(Cc1cccc(C(F)(F)F)c1Cl)CC(c1ccccc1)c1ccccc1 + COC(=O)c1ccc([C@H]2c3[nH]c4ccccc4c3C[C@H](C(=O)OC)N2C(=O)CCl)cc1 [RSL3],0.318,0.532
C[C@H](CCOc1cccc(CC(=O)O)c1)N(Cc1cccc(C(F)(F)F)c1Cl)CC(c1ccccc1)c1ccccc1 [RGX-104 free Acid] + COC(=O)c1ccc([C@H]2c3[nH]c4ccccc4c3C[C@H](C(=O)OC)N2C(=O)CCl)cc1 [RSL3],0.333,0.561
CCCCCCCCCCCCCCOc1ccc(C(=O)O)o1 + COC(=O)c1ccc([C@H]2c3[nH]c4ccccc4c3C[C@H](C(=O)OC)N2C(=O)CCl)cc1 [RSL3],0.613,0.673
CN(C)CCOC(=O)COc1ccc(Cl)cc1 [Meclofenoxate hydrochloride] + COC(=O)c1ccc([C@H]2c3[nH]c4ccccc4c3C[C@H](C(=O)OC)N2C(=O)CCl)cc1 [RSL3],0.612,0.574
CC(C)c1onc(-c2c(Cl)cccc2Cl)c1COc1ccc(/C=C/c2cccc(C(=O)O)c2)c(Cl)c1 + COC(=O)c1ccc([C@H]2c3[nH]c4ccccc4c3C[C@H](C(=O)OC)N2C(=O)CCl)cc1 [RSL3],0.874,0.699
CCCCCCCCCCC[C@@H](C[C@@H]1OC(=O)[C@H]1CCCCCC)OC(=O)[C@H](CC(C)C)NC=O [Orlistat] + COC(=O)c1ccc([C@H]2c3[nH]c4ccccc4c3C[C@H](C(=O)OC)N2C(=O)CCl)cc1 [RSL3],0.572,0.167
COc1cccc(-n2c(=O)[nH]c3cc(Cl)n(-c4ccc(-c5cccc(OC)c5O)cc4)c3c2=O)c1 + COC(=O)c1ccc([C@H]2c3[nH]c4ccccc4c3C[C@H](C(=O)OC)N2C(=O)CCl)cc1 [RSL3],0.395,0.572
CC(C)=CCC[C@](C)(O[C@@H]1O[C@H](CO)[C@@H](O)[C@H](O)[C@H]1O)[C@H]1CC[C@]2(C)[C@@H]1[C@H](O)C[C@@H]1[C@@]3(C)CC[C@H](O[C@@H]4O[C@H](CO)[C@@H](O)[C@H](O)[C@H]4O[C@@H]4O[C@H](CO)[C@@H](O)[C@H](O)[C@H]4O)C(C)(C)[C@@H]3CC[C@]12C [Ginsenoside Rd] + COC(=O)c1ccc([C@H]2c3[nH]c4ccccc4c3C[C@H](C(=O)OC)N2C(=O)CCl)cc1 [RSL3],0.616,0.478
O=C(O)CCn1c2c(c3ccccc31)C[C@H](NS(=O)(=O)c1ccc(F)cc1)CC2 [Ramatroban] + COC(=O)c1ccc([C@H]2c3[nH]c4ccccc4c3C[C@H](C(=O)OC)N2C(=O)CCl)cc1 [RSL3],0.41,0.554
Oc1ccc2c(c1)OCO2 [Sesamol] + COC(=O)c1ccc([C@H]2c3[nH]c4ccccc4c3C[C@H](C(=O)OC)N2C(=O)CCl)cc1 [RSL3],0.399,0.548
CC[C@H](C)C(=O)O[C@H]1C[C@H](O)C=C2C=C[C@H](C)[C@H](CC[C@@H](O)C[C@@H](O)CC(=O)O)[C@H]21 [Pravastatin sodium] + COC(=O)c1ccc([C@H]2c3[nH]c4ccccc4c3C[C@H](C(=O)OC)N2C(=O)CCl)cc1 [RSL3],0.77,0.606
CC(C)OC(=O)C(C)(C)Oc1ccc(C(=O)c2ccc(Cl)cc2)cc1 [Fenofibrate] + COC(=O)c1ccc([C@H]2c3[nH]c4ccccc4c3C[C@H](C(=O)OC)N2C(=O)CCl)cc1 [RSL3],0.681,0.606
CNC(=O)c1cccc(NC(=O)N2CCC(Oc3ccccc3Cl)CC2)c1 + COC(=O)c1ccc([C@H]2c3[nH]c4ccccc4c3C[C@H](C(=O)OC)N2C(=O)CCl)cc1 [RSL3],0.895,0.683
COc1ccc(N(C(=O)Nc2c(C)cccc2C)c2cc(Nc3ccc(N4CCN(C)CC4)cc3)ncn2)c(OC)c1 + COC(=O)c1ccc([C@H]2c3[nH]c4ccccc4c3C[C@H](C(=O)OC)N2C(=O)CCl)cc1 [RSL3],0.624,0.576
O=C(Nc1cccnc1)N1CCC(Cc2cccc(Oc3ccc(C(F)(F)F)cn3)c2)CC1 + COC(=O)c1ccc([C@H]2c3[nH]c4ccccc4c3C[C@H](C(=O)OC)N2C(=O)CCl)cc1 [RSL3],0.727,0.644
COC(=O)CN(c1ccc(CN(c2ccc(OCc3ccc(C)cc3)c(C(=O)OC)c2)S(=O)(=O)Cc2ccccc2)cc1)S(C)(=O)=O + COC(=O)c1ccc([C@H]2c3[nH]c4ccccc4c3C[C@H](C(=O)OC)N2C(=O)CCl)cc1 [RSL3],0.538,0.626
CN(C)C(=N)NC(=N)N [Metformin hydrochloride] + COC(=O)c1ccc([C@H]2c3[nH]c4ccccc4c3C[C@H](C(=O)OC)N2C(=O)CCl)cc1 [RSL3],0.855,0.605
O=C(NC1CCN(CCCCC2(C(=O)NCC(F)(F)F)c3ccccc3-c3ccccc32)CC1)c1ccccc1-c1ccc(C(F)(F)F)cc1 [Lomitapide] + COC(=O)c1ccc([C@H]2c3[nH]c4ccccc4c3C[C@H](C(=O)OC)N2C(=O)CCl)cc1 [RSL3],0.173,0.391
O=C(Nc1cccnn1)N1CCC(=Cc2cccc(Oc3ccc(C(F)(F)F)cn3)c2)CC1 + COC(=O)c1ccc([C@H]2c3[nH]c4ccccc4c3C[C@H](C(=O)OC)N2C(=O)CCl)cc1 [RSL3],0.686,0.601
COC(=O)c1sccc1S(=O)(=O)Nc1ccc(Nc2ccccc2)cc1OC + COC(=O)c1ccc([C@H]2c3[nH]c4ccccc4c3C[C@H](C(=O)OC)N2C(=O)CCl)cc1 [RSL3],0.347,0.542

# Reference: the supplement of paper PMC9492666
